Laboratory results reported in PubChem BioAssay (Tox21).
“And” between values parts separate entries of the source, which are not always exact repeats. Equal values may be shown once. Records with an inconclusive call do not appear. The source made the active and inactive calls. Unless noted, the call rests on the fitted dose curve.

Experiments:
[1] = Nuclear factor erythroid 2-related factor 2/antioxidant responsive element (Nrf2/ARE) small molecule agonists: qHTS cell viability counter screen in human keratinocytes (AID 1919968; active means well fitted curve in the direction sought with a large enough effect in the repeat runs; an effect the other way counts as inactive or inconclusive; further: nearly all actives have a fitted effect of over 55% in size)
In short: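 Fluorescence read-out from CellTiter-Fluor after 1 h at 37 C. Wells held HaCaT-derived ARE-luciferase reporter cells (1,500/well) treated 23 h with DMSO-dissolved compounds. Run in the same wells as the luciferase agonist read.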

[2] = Nuclear factor erythroid 2-related factor 2/antioxidant responsive element (Nrf2/ARE) small molecule agonists: luciferase reporter gene qHTS assay in human keratinocytes (AID 1919969); further: nearly all actives have a fitted effect of over 35% in size; further: potency means the concentration at half of the fitted maximal effect
[3] = biological target: Gonadotropin-releasing hormone receptor (Homo sapiens) (UniProt P30968); test: Human gonadotropin-releasing hormone receptor (GnRHR) small molecule agonists, calcium flux assay in GnRHR-HEK293 cells (AID 1920063); further: nearly all actives have a fitted effect of over 35% in size
Chain of Gonadotropin-releasing hormone receptor (Homo sapiens) (P30968 whole entry, looked up): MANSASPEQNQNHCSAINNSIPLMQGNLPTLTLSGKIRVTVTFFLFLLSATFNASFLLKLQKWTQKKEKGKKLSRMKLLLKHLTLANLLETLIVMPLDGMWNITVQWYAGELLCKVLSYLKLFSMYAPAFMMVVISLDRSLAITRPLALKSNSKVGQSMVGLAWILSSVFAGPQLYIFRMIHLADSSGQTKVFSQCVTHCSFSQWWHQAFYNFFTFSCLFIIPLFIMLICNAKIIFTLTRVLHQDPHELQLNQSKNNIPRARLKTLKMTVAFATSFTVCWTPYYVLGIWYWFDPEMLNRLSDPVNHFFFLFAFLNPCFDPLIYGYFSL
In short: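 Calcium-dye fluorescence, Ex/Em=480/540, recorded every 1 sec over 3 min after compound addition to GnRHR-HEK293 cells. Cells had been seeded 18 hours earlier and dye-loaded for 1 hour at 37 C. Fifteen concentrations, triplicates.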

[4] = biological target: KiSS-1 receptor (Homo sapiens) (UniProt Q969F8); test: Human kisspeptin (KISS1R) small molecule agonists, calcium flux assay in KISS1R-HEK293 cells (AID 1920064; active means well fitted curve in the direction sought with a large enough effect in the repeat runs; an effect the other way counts as inactive or inconclusive)
Chain of KiSS-1 receptor (Homo sapiens) (Q969F8 whole entry, looked up): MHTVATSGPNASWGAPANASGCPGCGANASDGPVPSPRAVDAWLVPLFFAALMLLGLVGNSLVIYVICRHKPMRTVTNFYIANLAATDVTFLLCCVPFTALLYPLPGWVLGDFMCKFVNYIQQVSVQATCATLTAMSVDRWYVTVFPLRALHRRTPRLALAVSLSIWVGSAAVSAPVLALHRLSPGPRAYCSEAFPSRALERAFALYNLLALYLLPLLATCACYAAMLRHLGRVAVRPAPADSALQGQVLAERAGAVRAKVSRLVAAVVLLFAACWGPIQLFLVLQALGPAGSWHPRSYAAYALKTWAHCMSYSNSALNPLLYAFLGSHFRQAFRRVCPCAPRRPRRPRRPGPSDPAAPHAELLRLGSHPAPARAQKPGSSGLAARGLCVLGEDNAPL
In short: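 Calcium flux read-out: kinetic fluorescence at Ex/Em=480/540, 1 s intervals over 3 min, after pin-tool compound addition to dye-loaded KISS1R-HEK293 cells. Fifteen concentrations, triplicates.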

[5] = G protein-coupled receptor (GPCR) small molecule agonists, calcium flux assay: HEK293 wild type cell line counter screen (AID 1920065)
In short: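 Agonist mode; 18 h seeding at 37 C, 1 h dye load at 37 C; compounds pinned from DMSO, ATP as positive control; kinetic fluorescence 480/540 nm, 3 min, 1 s reads; 15 concentrations, triplicate.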

[6] = p53 small molecule agonists, cell-based qHTS assay with human liver microsomes: qHTS cell viability counter screen (AID 1963579); further: nearly all actives have a fitted effect of over 45% in size
In short: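 Seed p53RE-bla cells at 4,000 per well; incubate 5 h at 37 C; add compound, human liver microsomes and NADPH; incubate 16 h at 37 C; add CellTiter-Glo; after 30 min at room temperature, read luminescence.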

[7] = p53 small molecule agonists, cell-based qHTS assay with rat liver microsomes: qHTS cell viability counter screen (AID 1963580); further: nearly all actives have a fitted effect of over 45% in size
In short: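 Cytotoxicity counter screen: intracellular ATP read by CellTiter-Glo luminescence in the p53 reporter wells. HCT-116 p53RE-bla cells were treated for 16 h at 37 C alongside rat liver microsomes and NADPH, each 0.5 mg/mL final.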

[8] = p53 small molecule agonists, cell-based qHTS assay: qHTS cell viability counter screen (AID 1963581); further: nearly all actives have a fitted effect of over 45% in size
In short: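 Cytotoxicity read-out: ATP-based luminescence (CellTiter-Glo, 30 min RT) measured in the same wells as the p53 reporter assay, HCT-116 p53RE-bla cells, 16 h compound exposure at 37 C.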

[9] = biological target: 5-hydroxytryptamine receptor 2A (Homo sapiens) (UniProt P28223); test: 5-hydroxytryptamine receptor 2A (HTR2A) small molecule antagonists, cell-based qHTS assay (AID 1963586); further: nearly all actives have a fitted effect of over 45% in size
Chain of 5-hydroxytryptamine receptor 2A (Homo sapiens) (P28223 whole entry, looked up): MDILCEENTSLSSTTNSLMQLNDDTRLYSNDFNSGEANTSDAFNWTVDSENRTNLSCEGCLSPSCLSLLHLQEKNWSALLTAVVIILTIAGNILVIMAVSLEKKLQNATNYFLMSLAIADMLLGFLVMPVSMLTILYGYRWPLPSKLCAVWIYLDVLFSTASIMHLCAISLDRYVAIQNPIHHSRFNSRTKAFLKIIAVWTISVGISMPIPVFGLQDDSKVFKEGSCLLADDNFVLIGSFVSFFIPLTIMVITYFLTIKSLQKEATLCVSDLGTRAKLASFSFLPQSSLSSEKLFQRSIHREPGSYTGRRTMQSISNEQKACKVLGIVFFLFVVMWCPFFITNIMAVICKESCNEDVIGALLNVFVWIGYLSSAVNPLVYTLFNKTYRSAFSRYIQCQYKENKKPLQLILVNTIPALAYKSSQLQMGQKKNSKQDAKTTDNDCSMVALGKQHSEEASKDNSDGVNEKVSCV
In short: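 CHO cells stably expressing human HTR2A were plated for 18 h at 37 C, then loaded with calcium dye for 1 h. Compounds were preincubated 5 min at room temperature before DOI (4 nM solution) was added. Kinetic fluorescence was read for 3 min.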

[10] = biological target: 5-hydroxytryptamine receptor 2A (Homo sapiens) (UniProt P28223); test: 5-hydroxytryptamine receptor 2A (HTR2A) small molecule agonists, cell-based qHTS assay (AID 1963587); further: nearly all actives have a fitted effect of over 30% in size
In short: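 Kinetic calcium-flux fluorescence (2 min, 1 sec intervals) after compound addition in agonist mode. HTR2A-CHO cells were cultured 18 h, then dye-loaded 1 h at 37 C.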

[11] = biological target: Muscarinic acetylcholine receptor M1 (Homo sapiens) (UniProt P11229); test: Cholinergic receptor muscarinic 1 (CHRM1) small molecule agonists, cell-based qHTS assay (AID 1963589); further: nearly all actives have a fitted effect of over 35% in size
Chain of Muscarinic acetylcholine receptor M1 (Homo sapiens) (P11229 whole entry, looked up): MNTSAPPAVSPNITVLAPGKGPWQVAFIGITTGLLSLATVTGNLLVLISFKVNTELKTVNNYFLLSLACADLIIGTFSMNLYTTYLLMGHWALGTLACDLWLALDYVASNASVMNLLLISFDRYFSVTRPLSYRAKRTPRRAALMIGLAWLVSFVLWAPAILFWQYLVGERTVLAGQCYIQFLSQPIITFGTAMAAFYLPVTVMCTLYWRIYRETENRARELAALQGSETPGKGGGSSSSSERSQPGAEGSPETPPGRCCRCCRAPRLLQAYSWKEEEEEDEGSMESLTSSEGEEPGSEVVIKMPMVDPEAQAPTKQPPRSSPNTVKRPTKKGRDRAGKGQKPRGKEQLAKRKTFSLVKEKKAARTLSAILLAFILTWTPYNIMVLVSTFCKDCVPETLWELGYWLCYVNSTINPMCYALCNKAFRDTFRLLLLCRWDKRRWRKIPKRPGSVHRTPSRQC
In short: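 Calcium flux read-out: kinetic fluorescence at 1 sec intervals after pin-tool compound addition to dye-loaded CHRM1-CHO cells (human M1). Agonist mode; 15 concentrations tested in triplicate independent runs.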

[12] = cAMP Responsive Elements (CRE) small molecule agonists, cell-based qHTS assay (AID 1963590)
In short: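 Beta-lactamase reporter readout: LiveBLAzer B/G FRET substrate, 2 h at room temperature, added after 3 h compound treatment of CRE-bla HEK 293T cells at 37 C/5% CO2.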

[13] = cAMP Responsive Elements (CRE) small molecule antagonists, cell-based qHTS assay (AID 1963591; active means well fitted inhibition curve with a large enough effect in the signal ratio in the repeat runs, not every such curve was filed as active; the % refers to the signal ratio)
In short: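 HEK293T CRE-bla; 18 h preincubation; compound pin-transfer; NKH477 0.25 uM final, 3 h, 37 C; LiveBLAzer FRET substrate 2 h RT.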

[14] = biological target: Beta-2 adrenergic receptor (Homo sapiens) (UniProt P07550); test: Adrenergic beta2 receptor (ADRB2) small molecule antagonists, cell-based qHTS assay (AID 1963592); further: series mostly up to about 92 µM; nearly all actives have a fitted effect of over 50% in size
Chain of Beta-2 adrenergic receptor (Homo sapiens) (P07550 whole entry, looked up): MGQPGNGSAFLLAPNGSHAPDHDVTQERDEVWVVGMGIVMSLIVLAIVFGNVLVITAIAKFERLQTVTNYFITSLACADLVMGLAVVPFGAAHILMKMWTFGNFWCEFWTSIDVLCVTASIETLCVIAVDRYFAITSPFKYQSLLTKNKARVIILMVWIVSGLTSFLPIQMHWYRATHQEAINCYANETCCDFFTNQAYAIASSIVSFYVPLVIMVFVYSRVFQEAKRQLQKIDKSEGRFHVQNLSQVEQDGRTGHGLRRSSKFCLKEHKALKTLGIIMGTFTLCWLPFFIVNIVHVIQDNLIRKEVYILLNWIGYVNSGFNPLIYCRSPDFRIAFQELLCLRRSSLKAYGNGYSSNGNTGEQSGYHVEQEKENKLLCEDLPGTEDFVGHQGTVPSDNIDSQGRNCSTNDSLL
In short: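 Assay format: CHO-ADRB2 cells, 18-20hr seeding at 37C/5% CO2, then compound plus 1nM isoproterenol agonist mix for 0.5hr RT. Homogeneous time-resolved fluorescence cAMP detection after 1hr, expressed as 665/615 nm ratio.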

[15] = biological target: D(2) dopamine receptor (Homo sapiens) (UniProt P14416); test: Dopamine D2 receptor (DRD2) small molecule agonists, cell-based qHTS assay (AID 1963594); further: nearly all actives have a fitted effect of over 35% in size
Chain of D(2) dopamine receptor (Homo sapiens) (P14416 whole entry, looked up): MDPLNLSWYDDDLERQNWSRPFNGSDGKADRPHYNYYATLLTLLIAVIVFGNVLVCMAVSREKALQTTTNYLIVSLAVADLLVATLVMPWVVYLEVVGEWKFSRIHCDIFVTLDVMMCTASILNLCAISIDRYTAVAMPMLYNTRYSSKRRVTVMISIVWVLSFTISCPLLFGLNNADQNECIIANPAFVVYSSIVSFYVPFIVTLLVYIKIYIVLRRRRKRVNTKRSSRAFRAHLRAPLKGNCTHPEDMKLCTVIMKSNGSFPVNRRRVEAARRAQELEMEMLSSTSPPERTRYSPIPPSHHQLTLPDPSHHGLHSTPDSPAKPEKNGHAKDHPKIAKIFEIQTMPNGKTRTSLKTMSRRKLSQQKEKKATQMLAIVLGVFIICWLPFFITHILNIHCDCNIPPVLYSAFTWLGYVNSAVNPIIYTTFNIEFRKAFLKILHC
In short: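 cAMP accumulation in DRD2-HEK293 cells measured by HTRF after 1 h detection; compounds added 10 min before NKH477 (200nM […]) forskolin-analogue stimulation, 30 min at room temperature, with Ro20-1724 present at 0.1 mM final.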

[16] = biological target: D(2) dopamine receptor (Homo sapiens) (UniProt P14416); test: Dopamine D2 receptor (DRD2) small molecule antagonists, cell-based qHTS assay (AID 1963595; active means well fitted inhibition curve with a large enough effect in the signal ratio in the repeat runs, with a control signal flat; the % refers to the signal ratio)
In short: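 HEK293 cells stably expressing DRD2, preincubated with 0.1 mM Ro20-1724 and compounds 10 min, were stimulated with 200 nM NKH477 plus 12 nM quinpirole for 30 min at room temperature; cAMP measured by HTRF (665/620 nm).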

[17] = biological target: Beta-2 adrenergic receptor (Homo sapiens) (UniProt P07550); test: Adrenergic beta2 receptor (ADRB2) small molecule agonists, cell-based qHTS assay (AID 1963593);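 further: CHO cells stably overexpressing human ADRB2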
In short: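 CHO cells stably over-expressing ADRB2 were plated overnight at 37C, then dosed with compounds plus a stimulation mix containing 100uM IBMX and 25uM Ro-20-1724 for 0.5hr at room temperature. cAMP was measured by HTRF competition, 1hr.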

[18] = biological target: Muscarinic acetylcholine receptor M1 (Homo sapiens) (UniProt P11229); test: Cholinergic receptor muscarinic 1 (CHRM1) small molecule antagonists, cell-based qHTS assay (AID 1963588); further: nearly all actives have a fitted effect of over 40% in size
In short: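 Compounds were tested at 15 concentrations in three independent runs. Dye-loaded CHRM1-CHO cells were exposed 5 min at room temperature before stimulation by acetylcholine added at 50nM. Intracellular calcium was read kinetically on FDSS for 3 min.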

Measured: Potency

O=S(=O)(O)c1ccc(O)cc1
inactive: [1] | [2] | [3] | [4] | [5] | [6] | [7] | [8] | [9] | [10] | [11] | [12] | [13] | [14] | [15] | [16]

NC(=O)N1c2ccccc2C=Cc2ccccc21
inactive: [1] | [2] | [3] | [4] | [5] | [6] | [7] | [12] | [13] | [14] | [15]

CNC(=O)Oc1ccc2c(c1)[C@]1(C)CCN(C)[C@@H]1N2C
inactive: [1] | [2] | [3] | [4] | [5] | [7] | [8] | [12] | [13] | [14] | [17] | [15] | [16]

CC(C)c1cccc(C(C)C)c1
inactive: [1] | [2] | [3] | [4] | [5] | [6] | [8] | [9] | [10] | [18] | [11] | [12] | [13] | [14] | [17] | [15] | [16]

O=C1NC(=O)C(c2ccccc2)(c2ccccc2)N1
inactive: [1] | [2] | [3] | [4] | [5] | [7] | [8] | [12] | [13] | [14] | [17] | [16]

CC1=CCC2CC1C2(C)C (stereo not drawn)
inactive: [1] | [2] | [3] | [4] | [5] | [6] | [7] | [8] | [9] | [18] | [11] | [12] | [13] | [14] | [17] | [15] | [16]

CN1CCC[C@H]1c1cccnc1
inactive: [1] | [2] | [3] | [4] | [5] | [7] | [8] | [12] | [13] | [14] | [17] | [15] | [16]

O=C(O)c1cc(C(=O)O)cc(S(=O)(=O)O)c1
inactive: [1] | [2] | [3] | [4] | [5] | [6] | [7] | [8] | [9] | [10] | [11] | [12] | [14] | [17] | [15] | [16]

O=c1oc(=O)c2cc3c(=O)oc(=O)c3cc12
inactive: [1] | [2] | [3] | [4] | [5] | [6] | [7] | [8] | [9] | [10] | [18] | [11] | [12] | [13] | [14] | [15] | [16]

O=C(O)C(=O)O
inactive: [1] | [2] | [3] | [4] | [5] | [6] | [7] | [9] | [10] | [18] | [11] | [12] | [13] | [14] | [15] | [16]

CC(C)C(=O)Nc1ccc([N+](=O)[O-])c(C(F)(F)F)c1
inactive: [1] | [2] | [3] | [4] | [5] | [6] | [7] | [8] | [14] | [15] | [16]

OCc1cccnc1
inactive: [1] | [2] | [3] | [4] | [5] | [6] | [7] | [8] | [9] | [10] | [18] | [12] | [13] | [14] | [17] | [15] | [16]

NC=O
inactive: [1] | [2] | [3] | [4] | [5] | [6] | [7] | [8] | [9] | [10] | [18] | [11] | [12] | [13] | [14] | [15] | [16]

Cc1ccc(C)c(OCCCC(C)(C)C(=O)O)c1
inactive: [1] | [2] | [3] | [4] | [5] | [6] | [7] | [8] | [13] | [17] | [15]

COC1=CC(=O)C[C@@H](C)[C@]12Oc1c(Cl)c(OC)cc(OC)c1C2=O
inactive: [1] | [2] | [3] | [4] | [5] | [6] | [7] | [12] | [13] | [14] | [17] | [15] | [16]

NS(=O)(=O)c1cc(C(=O)O)c(NCc2ccco2)cc1Cl
inactive: [1] | [2] | [3] | [4] | [5] | [12] | [14] | [17] | [15] | [16]

c1ccc2[nH]c(-c3cscn3)nc2c1
active: [2] 27.3 µM and 6.68 µM
inactive: [1] | [3] | [4] | [5] | [6] | [8] | [12] | [13] | [14] | [17] | [15]

CCCC(CCC)C(=O)O
inactive: [1] | [2] | [3] | [4] | [5] | [12] | [14] | [17] | [15] | [16]

CC1(C)OC[C@@H]2O[C@@]3(C(=O)O)OC(C)(C)O[C@H]3[C@@H]2O1
inactive: [1] | [2] | [3] | [4] | [5] | [6] | [7] | [8] | [9] | [10] | [18] | [11] | [12] | [13] | [17] | [15] | [16]

OC1C(O)C(O)C(O)C(O)C1O (stereo not drawn)
inactive: [1] | [2] | [3] | [4] | [5] | [6] | [7] | [8] | [9] | [18] | [11] | [12] | [13] | [14] | [17] | [15] | [16]
